{
  "source": "PubChem BioAssay AID602295",
  "about": "(Broad Institute, 2012)",
  "note": "Unmarked numbers belong to inactive results.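 How the source made its calls: active means every separate test run called active, meaning the signal drops and a potency is fitted within twice the top valid dose; inconclusive means runs disagree, poor fit, or flat partial inhibition; inactive means all runs inactive, flat, opposite direction or too weak.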",
  "data": [
    {"biological_target": "Mitogen-activated protein kinase 3 (Homo sapiens) (UniProt P27361)", "sequence (P27361 whole entry, looked up)": "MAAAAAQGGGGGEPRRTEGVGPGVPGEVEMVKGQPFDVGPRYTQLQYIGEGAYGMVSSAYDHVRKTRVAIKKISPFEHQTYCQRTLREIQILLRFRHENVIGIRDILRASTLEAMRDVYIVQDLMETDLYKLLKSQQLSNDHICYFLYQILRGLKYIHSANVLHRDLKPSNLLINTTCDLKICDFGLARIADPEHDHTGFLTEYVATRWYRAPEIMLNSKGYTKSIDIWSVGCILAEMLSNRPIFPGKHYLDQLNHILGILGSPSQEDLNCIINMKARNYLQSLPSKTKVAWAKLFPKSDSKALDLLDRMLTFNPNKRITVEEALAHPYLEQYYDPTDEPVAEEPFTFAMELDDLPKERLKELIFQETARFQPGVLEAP", "assay": "inhibition of MAPK3 kinase activity – biochemical, ADP-Glo luminescence, cherry pick, set 2, selectivity assay for Dyrk1A inhibitor NFAT project, dose response (AID 602295)", "details": "ERK1 kinase, 120 min; series mostly up to 10 µM; activity change, negative = inhibition: at the top concentration", "units": {"activity change, negative = inhibition": "%"}, "values": [
      {"smiles": "CCN1CCN(Cc2ccc(NC(=O)c3ccc(C)c(/C=C/c4cnc(Nc5cc(N6CCNCC6)nc(C)n5)cn4)c3)cc2C(F)(F)F)CC1", "activity change, negative = inhibition": 15},
      {"smiles": "CCN1CCN(Cc2ccc(NC(=O)c3ccc(C)c(NC(=O)N4CCNC4=O)c3)cc2C(F)(F)F)CC1", "activity change, negative = inhibition": 4.17},
      {"smiles": "c1cncc(CNc2ccnc(-c3ccc4[nH]ncc4c3)n2)c1", "activity change, negative = inhibition": 8.55},
      {"smiles": "Cc1nc(NC(=O)c2ccccc2)sc1-c1csc(NCc2ccco2)n1", "activity change, negative = inhibition": -17.2},
      {"smiles": "c1cncc(-c2nc(NCc3ccco3)c3ccccc3n2)c1", "activity change, negative = inhibition": -18.8},
      {"smiles": "CC(Nc1nc(-c2cccnc2)nc2ccccc12)c1ccc(F)cc1", "note": "(stereo not drawn)", "activity change, negative = inhibition": 22.1},
      {"smiles": "Cc1cc(NCCCn2ccnc2)n2ncc(-c3ccc(Cl)cc3)c2n1", "activity change, negative = inhibition": 19.3},
      {"smiles": "Cc1nc(N)sc1-c1csc(Nc2ccccc2)n1", "activity change, negative = inhibition": -26.4},
      {"smiles": "O=C(Nc1nc2c(s1)CCCC2)c1ccc(N2C(=O)CCC2=O)cc1", "activity change, negative = inhibition": 13},
      {"smiles": "COc1cccc(Nc2ncnc3ccccc23)c1", "activity change, negative = inhibition": 4.09},
      {"smiles": "Cc1nc(CNc2ncnc3ccc(-c4ccoc4)cc23)cs1", "activity change, negative = inhibition": 30.8},
      {"smiles": "COc1ccc(-c2cc(NCCc3ccncc3)n3ncnc3n2)cc1", "activity change, negative = inhibition": -2.17},
      {"smiles": "c1nc(NCC2CCCO2)c2cc(-c3ccc4c(c3)OCO4)ccc2n1", "note": "(stereo not drawn)", "activity change, negative = inhibition": 30.9},
      {"smiles": "Clc1ccc(CNc2cc(-c3ccc4c(c3)OCO4)ncn2)cc1", "activity change, negative = inhibition": -1.91},
      {"smiles": "COc1ccc2c(c1)CCc1c-2n[nH]c1C(=O)O", "activity change, negative = inhibition": 10.8},
      {"smiles": "c1cncc(CNc2cc(-c3ccc4c(c3)OCO4)ncn2)c1", "activity change, negative = inhibition": 15.9},
      {"smiles": "CC(=O)Nc1ccc(Nc2cc(C)nc3c(-c4ccccc4)cnn23)cc1", "activity change, negative = inhibition": -6.73},
      {"smiles": "c1cc(-c2ccc3c(c2)OCO3)nc(Nc2ccc3c(c2)OCO3)n1", "activity change, negative = inhibition": 16.3},
      {"smiles": "O=C(COc1ccccc1)Nc1cccc(-c2cn3cccnc3n2)c1", "activity change, negative = inhibition": -13.8},
      {"smiles": "Clc1ccc(Nc2nccc(-c3ccc4c(c3)OCO4)n2)cc1", "activity change, negative = inhibition": 18.4},
      {"smiles": "O=C(NCc1ccco1)c1sc2ccccc2c1Cl", "activity change, negative = inhibition": 10.5},
      {"smiles": "c1nc(NCC2CCCOC2)c2cc(-c3ccc4c(c3)OCO4)ccc2n1", "note": "(stereo not drawn)", "activity change, negative = inhibition": 6.41},
      {"smiles": "Cc1ccnc(NC(=O)c2cccc(S(=O)(=O)N3CCN(c4ccccc4)CC3)c2)c1", "activity change, negative = inhibition": 5.59},
      {"smiles": "c1cncc(CNc2ccnc(-c3ccc4cn[nH]c4c3)n2)c1", "activity change, negative = inhibition": 23.2},
      {"smiles": "c1csc(CNc2ncnc3ccc(-c4ccoc4)cc23)c1", "activity change, negative = inhibition": 37.5},
      {"smiles": "Fc1cccc(Nc2nc(-c3ccncc3)nc3ccccc23)c1", "activity change, negative = inhibition": 10.8},
      {"smiles": "Cc1ccc(CN(C)c2ncnc3ccc(-c4ccc5c(c4)OCO5)cc23)o1", "activity change, negative = inhibition": 21.6},
      {"smiles": "Clc1cc(Cl)cc(CNc2ncncc2-c2ccc3c(c2)OCO3)c1", "activity change, negative = inhibition": 10.1},
      {"smiles": "Clc1ccc(CNc2nccc(-c3ccc4c(c3)OCCO4)n2)cc1Cl", "activity change, negative = inhibition": 31.5},
      {"smiles": "Cc1ccc(CNc2ncnc3ccc(-c4ccoc4C)cc23)o1", "activity change, negative = inhibition": -4.8},
      {"smiles": "c1cncc(CNc2nccc(-c3ccc4c(c3)OCO4)n2)c1", "activity change, negative = inhibition": 17.8},
      {"smiles": "O=c1cc(-c2ccccc2Cl)oc2c(NS(=O)(=O)c3ccccc3C(F)(F)F)ccc(O)c12", "activity change, negative = inhibition": 14.7},
      {"smiles": "CC(=O)Nc1cccc(NC(=O)c2cc3ccccc3o2)c1", "activity change, negative = inhibition": 13.8}
    ]}
  ]
}
